In the supplement of paper PMC10849652:
Targets with a hit are over-represented here; the source holds about 7,900 in all. About 0.6% of all pairs of compound and target were hits. Unmarked numbers belong to inactive results.

Compound: C1=CC(=C(C=C1Cl)C2=NC3=NC=CN=C3C(=N2)NC4=CC=NC=C4)F
Assay: log2 fold change, soluble protein after heating vs DMSO (PISA); higher = thermal stabilisation; K562 cells, 10 uM, 30 min; active = over 0.2 and 3.5 SD of the protein, either way, in both replicates (recomputed)
Summary of the method: (§1)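 K562 cells at 2×10^6 cells/mL were given 10 μM compound for 30 min. Aliquots then went through 3 min of heating across 48°C-58°C, were pooled, and were extracted in PBS with 0.5% NP-40 at 4°C, and the supernatant after 21,000xg for 90 min was quantified by TMTpro 16plex LC-MS/MS with channel sums equalised. Thermal stability relative to control samples, from duplicates, is given as log2 fold change.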

Chain of UniProt Q8IW41 (Q8IW41 whole entry, looked up): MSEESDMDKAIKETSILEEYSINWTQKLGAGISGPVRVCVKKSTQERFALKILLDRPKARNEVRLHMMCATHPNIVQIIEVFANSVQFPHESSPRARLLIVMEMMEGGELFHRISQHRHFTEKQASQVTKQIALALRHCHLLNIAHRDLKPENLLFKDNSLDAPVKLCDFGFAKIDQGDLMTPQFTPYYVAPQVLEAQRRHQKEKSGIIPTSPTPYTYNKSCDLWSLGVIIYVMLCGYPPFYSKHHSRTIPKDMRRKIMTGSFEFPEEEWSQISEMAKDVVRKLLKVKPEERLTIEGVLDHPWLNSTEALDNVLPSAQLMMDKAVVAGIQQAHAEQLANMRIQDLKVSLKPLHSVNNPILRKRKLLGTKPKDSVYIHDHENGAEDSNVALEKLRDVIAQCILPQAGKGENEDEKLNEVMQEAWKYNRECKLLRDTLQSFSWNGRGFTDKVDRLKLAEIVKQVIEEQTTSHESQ
Chain of UniProt Q86X29 (Q86X29 whole entry, looked up): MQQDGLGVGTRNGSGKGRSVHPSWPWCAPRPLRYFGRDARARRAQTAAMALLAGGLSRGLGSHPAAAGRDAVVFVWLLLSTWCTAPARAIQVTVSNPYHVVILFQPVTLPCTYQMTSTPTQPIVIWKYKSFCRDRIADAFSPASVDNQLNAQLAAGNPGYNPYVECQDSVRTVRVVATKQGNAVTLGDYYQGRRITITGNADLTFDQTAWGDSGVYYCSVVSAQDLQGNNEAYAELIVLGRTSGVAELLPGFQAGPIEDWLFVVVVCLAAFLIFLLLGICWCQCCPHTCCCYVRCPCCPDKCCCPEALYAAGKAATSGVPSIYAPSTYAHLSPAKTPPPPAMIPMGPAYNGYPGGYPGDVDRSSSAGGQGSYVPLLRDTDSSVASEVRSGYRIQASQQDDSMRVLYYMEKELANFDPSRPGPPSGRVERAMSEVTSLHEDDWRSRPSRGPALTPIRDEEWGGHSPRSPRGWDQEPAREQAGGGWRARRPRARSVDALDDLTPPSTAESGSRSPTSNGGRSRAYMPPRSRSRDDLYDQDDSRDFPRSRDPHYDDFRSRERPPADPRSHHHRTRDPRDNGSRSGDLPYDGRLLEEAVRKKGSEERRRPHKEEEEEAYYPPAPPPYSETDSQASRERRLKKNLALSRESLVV
Chain of UniProt Q9Y383 (Q9Y383 whole entry, looked up): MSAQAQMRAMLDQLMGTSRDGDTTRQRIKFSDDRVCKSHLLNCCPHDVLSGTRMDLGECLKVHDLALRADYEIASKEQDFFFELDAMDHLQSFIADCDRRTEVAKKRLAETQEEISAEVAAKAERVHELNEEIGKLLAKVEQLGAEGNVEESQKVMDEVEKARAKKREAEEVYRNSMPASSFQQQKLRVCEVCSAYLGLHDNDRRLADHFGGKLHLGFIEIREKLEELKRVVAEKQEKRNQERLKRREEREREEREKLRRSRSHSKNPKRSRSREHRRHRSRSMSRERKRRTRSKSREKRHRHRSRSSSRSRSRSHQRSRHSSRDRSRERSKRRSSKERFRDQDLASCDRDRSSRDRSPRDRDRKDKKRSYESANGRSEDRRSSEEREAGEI
Chain of UniProt Q86V48 (Q86V48 whole entry, looked up): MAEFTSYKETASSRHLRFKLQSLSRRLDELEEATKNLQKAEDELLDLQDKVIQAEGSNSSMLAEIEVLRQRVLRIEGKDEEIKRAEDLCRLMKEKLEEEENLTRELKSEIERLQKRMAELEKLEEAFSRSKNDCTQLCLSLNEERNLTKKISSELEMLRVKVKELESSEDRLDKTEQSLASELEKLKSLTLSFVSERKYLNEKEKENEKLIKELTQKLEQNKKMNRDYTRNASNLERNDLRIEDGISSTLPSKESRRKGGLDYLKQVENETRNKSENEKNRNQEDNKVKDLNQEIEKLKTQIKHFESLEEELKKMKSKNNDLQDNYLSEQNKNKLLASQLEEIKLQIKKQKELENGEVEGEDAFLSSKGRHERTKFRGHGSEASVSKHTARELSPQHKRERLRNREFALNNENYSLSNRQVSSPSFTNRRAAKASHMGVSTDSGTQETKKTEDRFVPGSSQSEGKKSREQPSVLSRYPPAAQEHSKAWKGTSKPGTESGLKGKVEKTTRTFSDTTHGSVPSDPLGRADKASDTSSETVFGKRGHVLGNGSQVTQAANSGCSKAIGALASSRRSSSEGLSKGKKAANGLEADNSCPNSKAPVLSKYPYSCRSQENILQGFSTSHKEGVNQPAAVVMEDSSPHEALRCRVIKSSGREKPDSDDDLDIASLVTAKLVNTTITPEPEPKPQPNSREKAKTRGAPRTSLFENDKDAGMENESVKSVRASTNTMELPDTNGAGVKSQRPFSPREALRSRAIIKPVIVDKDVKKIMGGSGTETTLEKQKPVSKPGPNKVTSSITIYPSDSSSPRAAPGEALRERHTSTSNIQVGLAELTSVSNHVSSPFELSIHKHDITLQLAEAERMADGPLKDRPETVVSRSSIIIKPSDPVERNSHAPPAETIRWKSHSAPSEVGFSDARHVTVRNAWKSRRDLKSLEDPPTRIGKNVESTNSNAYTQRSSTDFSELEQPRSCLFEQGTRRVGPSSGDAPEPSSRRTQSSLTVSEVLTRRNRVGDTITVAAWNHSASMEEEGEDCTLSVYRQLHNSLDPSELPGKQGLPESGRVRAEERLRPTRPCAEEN
Chain of UniProt Q96LU5 (Q96LU5 whole entry, looked up): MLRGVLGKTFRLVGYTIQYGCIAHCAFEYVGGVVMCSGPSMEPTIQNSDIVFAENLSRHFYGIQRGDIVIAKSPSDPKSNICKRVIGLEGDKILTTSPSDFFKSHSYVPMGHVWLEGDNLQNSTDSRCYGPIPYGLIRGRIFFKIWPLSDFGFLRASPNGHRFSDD
Chain of UniProt O95140 (O95140 whole entry, looked up): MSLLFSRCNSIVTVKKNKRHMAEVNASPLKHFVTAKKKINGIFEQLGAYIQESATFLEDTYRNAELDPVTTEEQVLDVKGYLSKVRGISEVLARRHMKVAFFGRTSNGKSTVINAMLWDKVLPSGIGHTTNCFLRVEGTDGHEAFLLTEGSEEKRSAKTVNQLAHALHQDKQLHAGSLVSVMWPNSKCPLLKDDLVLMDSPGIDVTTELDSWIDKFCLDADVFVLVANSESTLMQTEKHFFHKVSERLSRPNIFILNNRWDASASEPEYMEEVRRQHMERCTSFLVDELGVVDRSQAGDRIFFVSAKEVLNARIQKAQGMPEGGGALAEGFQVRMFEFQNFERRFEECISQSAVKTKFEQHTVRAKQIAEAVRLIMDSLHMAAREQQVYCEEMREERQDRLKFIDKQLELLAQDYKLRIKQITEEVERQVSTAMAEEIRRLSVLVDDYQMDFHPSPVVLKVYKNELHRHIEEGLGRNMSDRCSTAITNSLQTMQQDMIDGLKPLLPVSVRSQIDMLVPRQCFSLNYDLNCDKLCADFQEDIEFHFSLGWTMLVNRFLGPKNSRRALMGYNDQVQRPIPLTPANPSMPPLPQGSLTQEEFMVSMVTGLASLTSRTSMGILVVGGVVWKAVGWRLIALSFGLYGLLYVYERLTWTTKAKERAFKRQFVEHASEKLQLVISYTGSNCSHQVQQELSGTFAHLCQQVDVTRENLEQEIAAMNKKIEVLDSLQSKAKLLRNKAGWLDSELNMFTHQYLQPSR
Chain of UniProt O95232 (O95232 whole entry, looked up): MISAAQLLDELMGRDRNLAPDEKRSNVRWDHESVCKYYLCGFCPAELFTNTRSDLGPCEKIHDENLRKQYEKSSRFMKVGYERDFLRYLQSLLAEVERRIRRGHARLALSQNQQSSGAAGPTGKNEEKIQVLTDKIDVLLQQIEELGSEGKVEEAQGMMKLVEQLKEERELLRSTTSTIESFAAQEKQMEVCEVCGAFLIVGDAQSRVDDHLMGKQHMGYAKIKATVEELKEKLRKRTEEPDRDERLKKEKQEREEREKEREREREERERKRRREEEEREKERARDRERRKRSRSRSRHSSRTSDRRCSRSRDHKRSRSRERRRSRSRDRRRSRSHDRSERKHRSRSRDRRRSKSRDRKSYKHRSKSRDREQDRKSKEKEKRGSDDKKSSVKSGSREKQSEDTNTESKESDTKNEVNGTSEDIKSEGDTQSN
Chain of UniProt P45984 (P45984 whole entry, looked up): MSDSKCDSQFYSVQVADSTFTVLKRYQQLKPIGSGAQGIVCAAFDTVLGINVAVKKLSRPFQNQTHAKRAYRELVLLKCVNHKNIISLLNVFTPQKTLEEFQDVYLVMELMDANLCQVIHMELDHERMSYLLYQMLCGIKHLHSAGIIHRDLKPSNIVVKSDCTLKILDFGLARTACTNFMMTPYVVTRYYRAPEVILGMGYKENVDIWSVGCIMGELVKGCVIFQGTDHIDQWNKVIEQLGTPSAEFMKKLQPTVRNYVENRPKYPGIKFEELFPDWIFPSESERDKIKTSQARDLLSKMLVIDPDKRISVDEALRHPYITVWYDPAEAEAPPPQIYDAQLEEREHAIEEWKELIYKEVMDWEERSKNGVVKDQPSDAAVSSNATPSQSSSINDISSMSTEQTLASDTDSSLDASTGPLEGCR

Target | log2 fold change
MAPK9 (UniProt P45984) | 0.031
MGST3 (UniProt O14880) | 0.013
INTS7 (UniProt Q9NVH2) | -0.016
LARP1 (UniProt Q6PKG0) | -0.11
KDM5D isoform 3 (UniProt Q9BY66) | 0.067
MAP2K1 (UniProt Q02750) | 0.037
MAP3K20 (UniProt Q9NYL2) | -0.009
LUC7L3 (UniProt O95232) | -0.018
LBR (UniProt Q14739) | 0.043
L2HGDH (UniProt Q9H9P8) | 0.009
KDM3B (UniProt Q7LBC6) | 0.083
LUC7L2 (UniProt Q9Y383) | 0.013
MFN2 (UniProt O95140) | 0.007
IPO9 (UniProt Q96P70) | 0.01
LSR (UniProt Q86X29) | -0.08
MAP4 (UniProt P27816) | 0.006
LARP7 isoform 3 (UniProt Q4G0J3) | 0.022
MFF (UniProt Q9GZY8) | 0.011
METTL18 (UniProt O95568) | -0.08
ILF3 isoform 7 (UniProt Q12906) | -0.266

Target | log2 fold change
LAMP2 (UniProt P13473) | 0.088
LRPPRC (UniProt P42704) | 0.002
MAPKAPK3 (UniProt Q16644) | 0.431 (active)
MDC1 (UniProt Q14676) | -0.184
MAPKAPK5 (UniProt Q8IW41) | 0.024
KRAS isoform 2 (UniProt P01116) | 0.006
LTO1 (UniProt Q8WV07) | 0.032
MEAK7 (UniProt Q6P9B6) | 0.023
KPNA6 (UniProt O60684) | -0.068
LSS (UniProt P48449) | -0.029
MARK3 (UniProt P27448) | -0.031
KIFBP (UniProt Q96EK5) | 0
LUZP1 (UniProt Q86V48) | -0.328
MARK2 (UniProt E9PC69) | 0.043
IRF2BPL (UniProt Q9H1B7) | 0.068
MFN1 (UniProt Q8IWA4) | 0.042
LUC7L (UniProt Q9NQ29) | -0.092
IMMP1L (UniProt Q96LU5) | 0.01
IL27RA (UniProt Q6UWB1) | -0.147

Compound: C1=CC(=CC=C1C2=NC3=C(N2)C=C(C=C3)C(=O)N)OC4=CC=C(C=C4)Cl
Assay: as above
Summary of the method: as §1

Target | log2 fold change
MAPK9 (UniProt P45984) | -0.02
MGST3 (UniProt O14880) | 0.003
INTS7 (UniProt Q9NVH2) | 0.046
LARP1 (UniProt Q6PKG0) | 0.085
KDM5D isoform 3 (UniProt Q9BY66) | -0.147
MAP2K1 (UniProt Q02750) | -0.001
MAP3K20 (UniProt Q9NYL2) | 0.043
LUC7L3 (UniProt O95232) | 0.042
LBR (UniProt Q14739) | -0.016
L2HGDH (UniProt Q9H9P8) | 0.043
KDM3B (UniProt Q7LBC6) | -0.019
LUC7L2 (UniProt Q9Y383) | 0.098
MFN2 (UniProt O95140) | -0.001
IPO9 (UniProt Q96P70) | -0.061
LSR (UniProt Q86X29) | 0.002
MAP4 (UniProt P27816) | -0.009
LARP7 isoform 3 (UniProt Q4G0J3) | 0.034
MFF (UniProt Q9GZY8) | -0.024
METTL18 (UniProt O95568) | 0.027
ILF3 isoform 7 (UniProt Q12906) | -0.004

Target | log2 fold change
LAMP2 (UniProt P13473) | 0.031
LRPPRC (UniProt P42704) | -0.255
MAPKAPK3 (UniProt Q16644) | -0.041
MDC1 (UniProt Q14676) | 0.025
MAPKAPK5 (UniProt Q8IW41) | -0.087
KRAS isoform 2 (UniProt P01116) | 0.029
LTO1 (UniProt Q8WV07) | 0.059
MEAK7 (UniProt Q6P9B6) | 0.054
KPNA6 (UniProt O60684) | -0.075
LSS (UniProt P48449) | 0.051
MARK3 (UniProt P27448) | 0.014
KIFBP (UniProt Q96EK5) | 0.017
LUZP1 (UniProt Q86V48) | -0.01
MARK2 (UniProt E9PC69) | -0.042
IRF2BPL (UniProt Q9H1B7) | 0.04
MFN1 (UniProt Q8IWA4) | 0.001
LUC7L (UniProt Q9NQ29) | 0.114
IMMP1L (UniProt Q96LU5) | -0.017
IL27RA (UniProt Q6UWB1) | 0.007
